Inconclusive results are not listed. Some compounds were tested as several samples or in several runs, with calls that do not always agree. Activity calls are given as the source filed them. Unless noted, calls come from the whole dose curve; as a rule, active = well fitted curve in the direction sought with a large enough effect in the repeat runs; inconclusive = weak or mixed curves; inactive = no such curve, though single readings can be large; an effect the other way counts as inactive or inconclusive.
Assays:
[1] = qHTS assay for small molecule agonists of the p53 signaling pathway (AID 651631; calls by dose curve; note: nearly all actives have a fitted effect of over 15% in size)
Summary of the method: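 HCT-116 p53RE-bla reporter line, 16 h compound treatment at 37 °C, then fluorescence after 2 h with B/G FRET substrate.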

[2] = qHTS assay for small molecules that induce genotoxicity in human embryonic kidney cells expressing luciferase-tagged ATAD5 (AID 651632); note: nearly all actives have a fitted effect of over 15% in size
Summary of the method: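 Test compounds were delivered by pin tool onto HEK293T reporter cells (2,000/well) expressing ATAD5 fused to luciferase. After 16 hr at 37C, 5% CO2, Amplite was added for 30 min at room temperature and luminescence was measured.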

[3] = qHTS assay for small molecule agonists of the p53 signaling pathway - cell viability (AID 651633; calls by dose curve;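 note: p53RE-bla HCT reporter cells with a stable beta-lactamase p53 reporter; series mostly up to about 83 µM; nearly all actives have a fitted effect of over 30% in size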)
Summary of the method: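 p53RE-bla cells, seeded at 4,000 per well and rested 5 h at 37 C/5% CO2, received compounds in DMSO for 16 h at 37 C. CellTiter-Glo was then added, and luminescence was read after 30 min at room temperature to gauge cytotoxicity.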

[4] = qHTS assay for small molecules that induce genotoxicity in human embryonic kidney cells expressing luciferase-tagged ATAD5 - cell viability (AID 651634; calls by dose curve; note: nearly all actives have a fitted effect of over 25% in size)
Summary of the method: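 Quantitative high-throughput format. HEK293T cells expressing ATAD5 fused to luciferase were plated at 2,000 cells/well and treated 15.5 hr with compound versus DMSO. Viability was determined by fluorescent live-cell protease substrate, 30 min at 37C.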

[5] = qHTS assay for small molecule disruptors of the mitochondrial membrane potential - cell viability (AID 720634; calls by dose curve;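 note: human HepG2 liver cancer cells; series mostly up to about 83 µM; nearly all actives have a fitted effect of over 20% in size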)
Summary of the method: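 Same-well counter-screen: following the MMP dye addition, CellTiter-Glo was added to 1 hr compound-treated HepG2 cells and luminescence read after 30 min at room temperature.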

[6] = qHTS assay for small molecule disruptors of the mitochondrial membrane potential (AID 720635); note: potency is the fitted concentration of half-maximal effect
Summary of the method: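 HepG2 cells (2,000/well) attached overnight at 37C, then took compound for 1 hr at 37C, 5% CO2. Mito-MPS dye was added for 30 min; fluorescence was read at 490/535 nm (monomers) and 540/590 nm (aggregates).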

[7] = qHTS assay to test for compound auto fluorescence at 590 nm (red) in HepG2 cells (AID 720674)
Summary of the method: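 Rose Bengal sodium served as the red fluorophore standard. HepG2 monolayers (overnight attachment, MEM with 10% FBS) were exposed to test compounds for 1 hr at 37 C and read at Ex 540/Em 590 nm.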

[8] = qHTS assay to test for compound auto fluorescence at 535 nm (green) in HepG2 cells (AID 720675)
[9] = qHTS assay to test for compound auto fluorescence at 460 nm (blue) in HEK293 cells (AID 720678)
Summary of the method: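 Cells were seeded and left to adhere for 4-5 hr at 37C. Compounds were then pin-transferred. After an overnight incubation at 37C under 5% CO2, intrinsic fluorescence at 405/460 nm was measured and referenced to triamterene.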

[10] = qHTS assay to test for compound auto fluorescence at 590 nm (red) in HEK293 cells (AID 720679)
Summary of the method: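 Each well held 2,000 HEK293 cells in medium containing 10% dialyzed FBS. Following 4-5 hr attachment at 37C, 23 nL test compound or DMSO was added; plates sat overnight, and red fluorescence (540/590nm) was recorded.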
% is set by controls: 0 for no effect and ±100 for the full control effect.

NC(=S)NNC(N)=S
inactive: outcome [1] | outcome [2] | outcome [3] | Potency [4] | Potency [5] | Potency [6] | outcome [7] | outcome [8] | outcome [9] | outcome [10]

CN(C)c1ccc(Cc2ccc(N(C)C)cc2)cc1
inactive: outcome [1] | outcome [2] | outcome [3] | Potency [4] | Potency [5] | outcome [7] | outcome [8] | outcome [9] | outcome [10]
54.7 µM (active) and inactive: Potency [6]

C=Cc1ccc(C)cc1
inactive: outcome [1] | outcome [2] | outcome [3] | Potency [4] | Potency [5] | Potency [6] | outcome [7] | outcome [8] | outcome [9] | outcome [10]

CC(=O)CCC=C(C)C
inactive: outcome [1] | outcome [2] | outcome [3] | Potency [4] | Potency [5] | Potency [6] | outcome [7] | outcome [8] | outcome [9] | outcome [10]

COC(=O)c1cccnc1
inactive: outcome [1] | outcome [2] | outcome [3] | Potency [4] | Potency [5] | Potency [6] | outcome [7] | outcome [8] | outcome [9] | outcome [10]

c1ccc(Oc2ccccc2)cc1
inactive: outcome [1] | outcome [2] | outcome [3] | Potency [4] | Potency [5] | Potency [6] | outcome [7] | outcome [8] | outcome [9] | outcome [10]

CC(=O)CC(C)(C)O
inactive: outcome [1] | outcome [2] | outcome [3] | Potency [4] | Potency [5] | Potency [6] | outcome [7] | outcome [8] | outcome [9] | outcome [10]

CC(O)CC(C)(C)O (stereo not given)
inactive: outcome [1] | outcome [2] | outcome [3] | Potency [4] | Potency [5] | Potency [6] | outcome [7] | outcome [8] | outcome [9] | outcome [10]

CCCCCC(=O)O
inactive: outcome [1] | outcome [2] | outcome [3] | Potency [4] | Potency [5] | Potency [6] | outcome [7] | outcome [8] | outcome [9] | outcome [10]

CCc1ccccc1CC
inactive: outcome [1] | outcome [2] | outcome [3] | Potency [4] | Potency [5] | ratio activity, negative = MMP loss [6] 5.07% [at 17.9 µM] | outcome [7] | outcome [8] | outcome [9] | outcome [10]

O=C(O)c1ccc(S(=O)(=O)N(Cl)Cl)cc1
inactive: outcome [1] | outcome [2] | outcome [3] | Potency [4] | Potency [5] | Potency [6] | outcome [7] | outcome [8] | outcome [9] | outcome [10]

COc1ccc([N+](=O)[O-])cc1N
inactive: outcome [1] | outcome [2] | outcome [3] | Potency [4] | Potency [5] | outcome [7] | outcome [8] | outcome [9] | outcome [10]
active: Potency [6] 48.8 µM

C=CC[N+](C)(C)CC=C
inactive: outcome [1] | outcome [2] | outcome [3] | Potency [4] | Potency [5] | Potency [6] | outcome [7] | outcome [8] | outcome [9] | outcome [10]

NCCCCCCN
inactive: outcome [1] | outcome [2] | outcome [3] | Potency [4] | Potency [5] | Potency [6] | outcome [7] | outcome [8] | outcome [9] | outcome [10]

CC(=O)Oc1ccc(C)cc1
inactive: outcome [1] | outcome [2] | outcome [3] | Potency [4] | Potency [5] | Potency [6] | outcome [7] | outcome [8] | outcome [9] | outcome [10]

CC1(C)S[C@@H]2[C@H](NC(=O)COc3ccccc3)C(=O)N2[C@H]1C(=O)O
inactive: outcome [1] | outcome [2] | outcome [3] | Potency [4] | Potency [5] | Potency [6] | outcome [7] | outcome [8] | outcome [9] | outcome [10]

c1ccc2c(c1)Cc1ccccc1-2
inactive: outcome [1] | outcome [2] | outcome [3] | Potency [4] | Potency [5] | Potency [6] | outcome [7] | outcome [8] | outcome [9] | outcome [10]

O=C1C(c2[nH]c3ccccc3c2O)=Nc2ccccc21
active: Potency [6] 4.22 µM
inactive: outcome [1] | outcome [2] | outcome [3] | Potency [4] | Potency [5] | outcome [7] | outcome [8] | outcome [9] | outcome [10]

Cc1ccc(S(=O)(=O)N=C=O)cc1
inactive: outcome [1] | outcome [2] | outcome [3] | Potency [4] | Potency [5] | Potency [6] | outcome [7] | outcome [8] | outcome [9] | outcome [10]

O=C1CCCC1
inactive: outcome [1] | outcome [2] | outcome [3] | Potency [4] | Potency [5] | Potency [6] | outcome [7] | outcome [8] | outcome [9] | outcome [10]

C=CC(=O)OCCC(=O)O
inactive: outcome [1] | outcome [2] | outcome [3] | Potency [4] | Potency [5] | Potency [6] | outcome [7] | outcome [8] | outcome [9] | outcome [10]

CC(=O)c1ccc(O)cc1
inactive: outcome [1] | outcome [2] | outcome [3] | Potency [4] | Potency [5] | Potency [6] | outcome [7] | outcome [8] | outcome [9] | outcome [10]

OCc1cccc(Oc2ccccc2)c1
inactive: outcome [1] | outcome [2] | outcome [3] | Potency [4] | Potency [5] | outcome [7] | outcome [8] | outcome [9] | outcome [10]
active: Potency [6] 54.5 µM

O=C(O)c1ccccc1C(=O)O
inactive: outcome [1] | outcome [2] | outcome [3] | Potency [4] | Potency [5] | Potency [6] | outcome [7] | outcome [8] | outcome [9] | outcome [10]

O=C(OCC1CCC2OC2C1)C1CCC2OC2C1 (stereo not given)
inactive: outcome [1] | outcome [2] | outcome [3] | Potency [4] | Potency [5] | Potency [6] | outcome [7] | outcome [8] | outcome [9] | outcome [10]
